We go through 40 compounds from PubChem BioAssay (NCATS).

The structures appear in SMILES notation. A number with no mark means an inactive call. The call rests on the fitted dose curve; in most records, active means well fitted curve in the direction sought with a large enough effect; inconclusive means small, poorly fitted or top-dose-only effect, or another doubt; inactive means no such curve, though single readings can be large or run the other way.

Sequence of Thyrotropin receptor (Homo sapiens) (P16473 whole entry, looked up): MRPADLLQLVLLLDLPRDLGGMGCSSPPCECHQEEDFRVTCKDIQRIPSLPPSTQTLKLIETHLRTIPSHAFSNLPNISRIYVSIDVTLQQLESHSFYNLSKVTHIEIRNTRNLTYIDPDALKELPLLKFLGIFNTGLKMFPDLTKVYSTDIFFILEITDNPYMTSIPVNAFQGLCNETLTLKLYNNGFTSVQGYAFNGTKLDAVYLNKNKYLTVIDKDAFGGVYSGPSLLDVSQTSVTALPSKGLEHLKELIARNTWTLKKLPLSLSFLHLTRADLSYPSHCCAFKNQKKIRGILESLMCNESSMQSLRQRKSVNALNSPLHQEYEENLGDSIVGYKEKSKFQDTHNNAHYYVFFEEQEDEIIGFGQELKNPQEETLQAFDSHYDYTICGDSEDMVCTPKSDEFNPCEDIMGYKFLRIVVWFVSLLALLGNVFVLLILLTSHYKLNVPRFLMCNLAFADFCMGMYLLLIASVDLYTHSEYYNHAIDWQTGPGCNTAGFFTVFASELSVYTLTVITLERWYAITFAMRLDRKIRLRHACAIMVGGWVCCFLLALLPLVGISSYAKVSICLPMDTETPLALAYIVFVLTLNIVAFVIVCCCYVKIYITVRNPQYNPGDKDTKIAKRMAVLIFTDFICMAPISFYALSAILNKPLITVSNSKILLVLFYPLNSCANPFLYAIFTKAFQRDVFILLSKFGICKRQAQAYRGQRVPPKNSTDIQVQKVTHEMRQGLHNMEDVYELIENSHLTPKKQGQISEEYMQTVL

This assay addresses Thyrotropin receptor (Homo sapiens) (UniProt P16473). Put plainly: qHTS Assay for Antagonists of the Thyroid Stimulating Hormone Receptor (AID 488980). Further: 0% is about no effect. The following applies: TSHR-expressing cells, cAMP antagonist read-out; series mostly up to 57.5 µM; activity, negative = inhibition: at the top concentration. The source says:
TSH is an alpha/beta heterodimeric glycoprotein hormone secreted from the anterior pituitary gland which belongs to the glycoprotein hormone family. The actions of TSH are mediated by a seven-transmembrane receptor, which upon TSH binding couples preferentially to the G-alpha (s) protein (Gs), resulting in activation of adenylate cyclase and increase in cyclic adenosine 3', 5' monophosphate (cAMP). The TSH receptor (THSR) is mainly expressed in thyroid follicular cells and regulates their growth and function. This cell based assay was conducted on a TSHR transfected HEK 293 cell line, measuring cAMP stimulation using antibody-based Homogeneous Time Resolved Fluorescence (HTRF).
Our goal is to identify small molecules that will inhibit (antagonize) the thyroid-stimulating hormone receptor (TSHR), a member of the 7 transmembrane-spanning receptor (7TMR) family of cell surface receptors. TSHR-mediated hyperthyroidism is important in thyroid pathology. The development of small molecule antagonists of TSHR may lead to therapeutic approaches for TSHR-mediated hyperthyroidism caused by constitutively activating mutations or stimulating auto-antibodies associated with Graves' disease. Graves' disease is the leading cause of hyperthyroidism and is caused by autoantibodies that stimulate TSHR (TsAbs) causing thyroid growth and unregulated overproduction of thyroid hormones and existing treatments have liabilities (agranulocytosis). In addition, TSHRs are known to be expressed in multiple extrathyroidal tissues including bone, brain, kidney, testis, fat and cells of the immune system but the role of the TSHR in these tissues is not clear. Therefore, TSHR antagonists/inverse agonists could be used as probes of extrathyroidal TSHR function. Finally, TSHR inverse agonists, which are a subclass of antagonists that inhibit agonist-independent (or basal or constitutive) TSHR signaling, could be used to inhibit TSH-independent signaling in patients with recurrent or metastatic thyroid cancer who are receiving thyroid hormone to suppress TSH.
An anti cAMP antibody contains a fluorescent cryptate tag (excitation 337 nm; emission 620 nm) and the acceptor is cAMP-d2 (excitation 620 nm; emission 665 nm). When antibody and cAMP-d2 interact and are excited by a 337 nm light, a FRET occurs resulting in emission at 665 nm. The assay is competition between cAMP-d2 and cAMP (from the cell lysate). The homogeneous protocol allows for one step dispense after stimulation that is automation friendly.
Step, Parameter, Value, Description
1, Cells, 3 uL, 2000 TSHR freshly harvested cells/well 1536 TC treated White solid bottom plate (Cells resuspended in 10 mM HEPES buffered HBSS and 70 uM RO 20-1724)
2, Compound, 23 nL, Libraries and controls
3, Compound, 1 uL, EC80 TSH (4 nM final)
5, Reagent, 2 uL, cAMP antibody diluted 1:20 in lysis buffer
6, Time, 30 minutes, Room temperature
7, Detector, HTRF settings, Viewlux
For orientation: qHTS replaces the single test concentration by a dilution series.
As to `CCn1c(=O)c2[nH]c(-c3ccccc3)nc2n(CC)c1=O`, the “activity, negative = inhibition” value is -1.33%.
Regarding `CSc1nc(N)c2ncn([C@@H]3O[C@H](COP(=O)(O)OP(=O)(O)O)[C@H](O)[C@H]3O)c2n1`, the “activity, negative = inhibition” value is 0.47%.
With `CN=C(N)NCCCC(N)C(=O)O` (stereo not given), the “activity, negative = inhibition” value is -1.07%.
Under `O=[N+]([O-])c1ccc(CSc2ncnc3c2ncn3[C@@H]2O[C@H](CO)[C@H](O)[C@H]2O)cc1` stands -1.08%.
Under `Cc1ccccc1N1CCN(S(=O)(=O)C[C@]23CCC(CC2NC(=O)[C@@H](N)CCS(C)(=O)=O)C3(C)C)CC1` (stereo not given in full) stands -0.683%; under `C[C@]12C=CC(=O)C=C1CCC1C2=CC[C@]2(C)[C@@H](C(=O)CN3CCN(c4cc(N5CCCC5)nc(N5CCCC5)n4)CC3)CC[C@@H]12` (stereo not given in full), -1.66%.
Consider `NCC1OC(O[C@@H]2[C@H](O)[C@@H](OC3C(O)C(N)CC(N)C3OC3OC(CO)C(O)C(O)C3N)O[C@@H]2CO)C(N)C(O)C1O` (stereo not given in full), for which the “activity, negative = inhibition” value is -0.0235%.
To `NCCNC(=O)c1ccc(Cl)cc1` belongs -1.02%; to `CNC(=O)[C@H]1O[C@@H](n2cnc3c(NCc4ccc(N)cc4)ncnc32)[C@H](O)[C@H]1O`, -2.16%; to `C[C@H]1CC2[C@@H]3CCC4=CC(=O)C=C[C@]4(C)[C@@]3(Cl)[C@@H](O)C[C@]2(C)[C@@]1(O)C(=O)CO` (stereo not given in full), -0.975%.
As for `C[C@H](Cc1ccccc1)Nc1ncnc2c1ncn2[C@@H]1O[C@H](CO)[C@H](O)[C@H]1O`, the “activity, negative = inhibition” value is -1.23%.
Under `CN(CCOc1ccc(C[C@H](Nc2ccccc2C(=O)c2ccccc2)C(=O)O)cc1)c1ccccn1` stands -2.07%; under `NC(=O)C1=CN(C2OC(COP(=O)(O)OP(=O)(O)OC[C@H]3O[C@@H](n4cnc5c(N)ncnc54)[C@H](OP(=O)(O)O)[C@H]3O)C(O)C2O)C=CC1` (stereo not given in full), -0.536%.
To `CCCCC#Cc1nc(N)c2ncn([C@@H]3O[C@H](C(=O)NCC)[C@@H](O)[C@H]3O)c2n1` belongs -1.13%.
To `COC(=O)c1c(-c2cc(OC)c(OC)c(OC)c2)c2ccc(OCc3ccccn3)cc2c(=O)n1-c1ccc(N)cc1` belongs -1.63%.
With `CCCC(=O)NCCc1c2n(c3ccc(OC)cc13)Cc1ccccc1-2`, the “activity, negative = inhibition” value was -3.99%.
Under `Nc1nc2c(nc(Br)n2C2O[C@H]3COP(=O)(O)O[C@@H]3C2O)c(=O)[nH]1` (stereo not given in full) stands -1.8%; under `OC[C@H]1O[C@@H](n2cnc3c(Nc4ccccc4)ncnc32)[C@H](O)[C@H]1O`, -1.95%; under `CN1C2CC(OC(=O)C(CO)c3ccccc3)CC1C1OC12` (stereo not given), -1.68%.
On to `NCCC(=O)NCCc1cnc[nH]1`, for which the “activity, negative = inhibition” value is -0.625%.
To `N=C1Sc2ccccc2C2=NCCCN12` belongs -0.819%; to `CN1C2CCC1CC(NC(=O)c1nn(C)c3ccccc13)C2` (stereo not given), -0.243%; to `Nc1ncnc2c1ncn2[C@@H]1O[C@H](C(=O)NC2CC2)[C@H](O)[C@H]1O`, -2.6%.
Consider `CC(N)=NCCCC(N)C(=O)O` (stereo not given), for which the “activity, negative = inhibition” value is -0.793%.
As for `CCCCCCCCCCCCCCC/C=C/[C@@H](O)[C@H](NC(=O)CCCCCCCCCCCCC)OC` (tested in a mixture with another compound), the “activity, negative = inhibition” value is -2.54%.
Under `CC(=O)[C@@]1(O)CC[C@H]2C3CCC4=CC(=O)CC[C@]4(C)C3CC[C@@]21C` (stereo not given in full) stands -0.505%.
Regarding `COc1ccc2c(c1)c(CC(=O)O)c(C)n2Cc1ccc(F)cc1`, the “activity, negative = inhibition” value is -0.047%.
To `NC(=S)NCCCC(N)C(=O)O` (stereo not given) belongs -1.44%; to `O=C(Cc1ccc(Cl)c(Cl)c1)OCCN1CCCC1`, -0.822%.
Take `NC(=S)c1ccc[n+]([C@@H]2O[C@@H](COP(=O)([O-])OP(=O)(O)OC[C@H]3O[C@@H](n4cnc5c(N)ncnc54)[C@H](OP(=O)(O)O)[C@H]3O)C(O)C2O)c1` (stereo not given in full): the “activity, negative = inhibition” value was -1.74%.
To `CC(C)C[C@H]1C(=O)N2CCCC2[C@]2(O)O[C@](NC(=O)[C@@H]3C=C4c5cccc6[nH]c(Br)c(c56)C[C@H]4N(C)C3)(C(C)C)C(=O)N12` (stereo not given in full) belongs 0.086%; to `CC(=O)NCCc1ccc(O)c(O)c1`, -0.337%.
To `NC(=NCCC[C@H](N)C(=O)O)NO` belongs -0.297%; to `C[C@]12CCC(=O)C=C1CC[C@@H]1C2[C@@H](O)C[C@@]2(C)[C@H]1CC[C@]2(O)C(=O)CO` (stereo not given in full), -0.274%; to `COc1c2c(nc3ccccc13)OC(C(C)(O)CO)C2` (stereo not given), -0.0861%.
To `Nc1ncnc2c1ncn2[C@@H]1O[C@H](CO)[C@H](O)[C@H]1O` belongs -1.22%; to `N=C(N)SCCc1cccc(CCSC(=N)N)c1`, 0.0783%; to `CN1CCc2cc(Cl)c(O)cc2C(c2ccccc2)C1` (stereo not given), -2.05%.
With `CSc1nc(N)c2ncn([C@@H]3O[C@H](COP(=O)(O)OP(=O)(O)OP(=O)(O)O)[C@H](O)[C@H]3O)c2n1`, the “activity, negative = inhibition” value is -0.346%.
To `COc1cc(=O)n(C)c2c(OCC(O)C(C)(C)O)cccc12` (stereo not given) belongs -0.776%.
